Bioassay records from PubChem BioAssay.
MITF primary – inhibitors of human MITF; inhibition, % at 2.6 µM; O75030; AlphaScreen MITF homodimerization, bead proximity signal; AID 1259374; 650,000 compounds, 0.91% hits; in the data active means inhibition above about 50%
TEAD-YAP block – TEAD-YAP interaction inhibition. HEK-TIYL cells, TEAD-Gal4/YAP UAS-luciferase luminescence. inhibition, % at 9.12 µM. 640,000 compounds, 1.4% hits. AID 1259422; in the data active means inhibition above about 32%
FBW7 act – activators of human E3 ligase FBW7; Q969H0; AlphaScreen FBW7–phospho-cyclin E peptide binding, activator screen; normalized activity (activation), % at 26.1 µM; 650,000 compounds, 0.13% hits; AID 1259310; in the data active means normalized activity above about 1.9%;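 further: purified mutant Fbw7 with reduced substrate affinity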
GPR151 ag – activates the human receptor GPR151. PathHunter beta-arrestin GPR151 cells, luminescence. Q8TDV0. activation, % at 11.2 µM. AID 1508602. 650,000 compounds, 1% hits; in the data active means activation above about 4.9%
GPR151 confirm – human GPR151 activation, confirmation screen; shares compounds with GPR151 ag; GPR151 PathHunter beta-arrestin cells, luminescence, 90 min; % of EA-reagent control over plate median; activation, % at 11.2 µM; 6,700 tested, under 10 active;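 active means mean percent activation across replicates above the confirmation screen cutoff of 4.91%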
GPR119 ag – activates human GPR119 in a GPR151 counter-screen. AID 1508611. 6,700 compounds, 0.3% hits. GPR119 PathHunter beta-arrestin cells, luminescence, 90 min; 0 = compound-well median, 100 = enzyme-acceptor control. shares compounds with GPR151 ag. activation, % at 11.2 µM;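 active means mean percent activation in the counterscreen above 29.09%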;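 further: counterscreen on off-target GPR119 to flag nonselective hits from the GPR151 activator screen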
Target sequence (Q8TDV5 whole entry, looked up): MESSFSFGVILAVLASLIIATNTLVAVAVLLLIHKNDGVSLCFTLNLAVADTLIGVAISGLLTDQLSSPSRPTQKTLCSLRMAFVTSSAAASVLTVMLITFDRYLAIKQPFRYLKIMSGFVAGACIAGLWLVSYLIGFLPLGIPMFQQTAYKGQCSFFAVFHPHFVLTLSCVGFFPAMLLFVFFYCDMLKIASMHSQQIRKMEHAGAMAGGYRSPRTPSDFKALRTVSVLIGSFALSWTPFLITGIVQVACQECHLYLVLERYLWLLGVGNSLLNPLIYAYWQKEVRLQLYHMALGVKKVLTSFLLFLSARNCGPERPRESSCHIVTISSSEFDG
Hits are given with their value; 0 = inactive; - = no result given; ! = not confirmed by another sample. Sampled rows, rich in hits. Any-hit rate of the full collection: about 3.5%.

SMILES	MITF primary	TEAD-YAP block	FBW7 act	GPR151 ag	GPR151 confirm	GPR119 ag
COc1ccc(NC(=O)COc2ccc(Cl)cc2)cc1NC(=O)c1ccco1	0	0	0	6.0	0	0
Cc1ccc(-n2nc(C)c3c(C)c(CCC(=O)NCC(N)=O)c(C)nc32)cc1	0	0	0	0	-	-
CCC(CO)Nc1ccc2ncc(-c3ccc(OC)cc3)n2n1 (centres undefined)	0	0	0	0	-	-
CCOc1ccccc1C1NC(=O)NC(C)=C1C(=O)OC1CCC(C)C(C)C1 (centres undefined)	0	0	0	0	-	-
CC(=O)Nc1ccc(S(=O)(=O)Nc2nnc(-c3ccc(F)cc3)s2)cc1	0	0	0	6.7	0	0
CCOC(=O)c1ccc2c(c1)C1C=CCC1C(c1ccc(F)cc1)N2 (centres undefined)	0	0	0	0	-	-
CN(C)S(=O)(=O)N1CCC(n2c(CCc3ccccc3)nc3cccnc32)CC1	0	0	0	0	-	-
CCSc1nnc(NC(=O)CSc2nnc3c4ccccc4n(C)c3n2)s1	0	0	0	0	-	-
C=CCNc1nc(-c2ccc(OC)c3ccccc23)cs1	0	0	0	5.4	0	0
COc1ccc(/C=C(/NC(=O)c2ccc(C)cc2)C(=O)O)c(OC)c1	0	0	0	5.3	0	0
CC(C)C(NS(C)(=O)=O)c1nnc2n1CCN(Cc1cc3ccccc3[nH]1)CC2 (centres undefined)	0	0	0	0	-	-
COC(=O)c1c(NC(=S)Nc2ccccc2)sc(Cc2ccccc2)c1C	0	0	0	0	-	-
CCC(C)CC(=O)N1CCC(C2(CCC(C)C)NC(=O)N(CCN(C)C)C2=O)CC1 (centres undefined)	0	0	0	7.5	0	0
CC(=O)c1cccc(NC(=O)COC(=O)c2ccc(Cl)c(N)c2)c1	0	0	0	0	-	-
Cc1ccccc1OCC(=O)Nc1ccc(Cl)c(-c2nc3ccccc3s2)c1	0	0	0	6.4	0	0
COc1ccc(C2CC(=O)C=C(Nc3cc(C)ccc3O)C2)cc1 (centres undefined)	0	0	0	0	-	-
O=S(=O)(c1ccc(S(=O)(=O)n2cnc3ccccc32)cc1)N1CCCC1	0	0	0	6.0	0	0
CCOc1nc(NC(=O)NS(=O)(=O)c2ccccc2)nc(-c2ccccc2)n1	0	0	0	5.0	0	0
CC(C)CC(NC(=O)C1CCC(C)CC1)C(=O)Nc1cccnc1 (centres undefined)	0	0	0	7.4	0	0
CC(=O)c1cccc(Nc2c(-c3ccc(C)cc3)c(=O)c2=O)c1	0	0	0	0	-	-
CCOC(=O)c1sc(NC(=O)c2cnccn2)c(C(=O)OC)c1C	0	0	0	0	-	-
c1ccc(-n2ncc3c(NC4CCCCCCCCCCC4)ncnc32)cc1	0	0	0	0	-	-
O=C(NCCN1CCCCCC1)c1ncoc1-c1ccc(Cl)cc1	0	0	0	5.9	0	0
CN1CCN(C(=O)c2ccc(-c3nc(NCc4cccc(C(F)(F)F)c4)c4ncn(C5CCCCC5)c4n3)cc2)CC1	0	0	0	5.0	0	0
CC(=O)Nc1nnc(SCC(=O)Nc2cccc(Cl)c2C)s1	0	0	0	8.7	0	0
SMILES	MITF primary	TEAD-YAP block	FBW7 act	GPR151 ag	GPR151 confirm	GPR119 ag
COc1cccc(S(=O)(=O)N2CCC(c3nc(-c4cccnc4)no3)CC2)c1	0	0	0	7.4	0	0
COc1ccc(OC)c(CN2CCN(c3ccccn3)CC2)c1	0	0	0	0	-	-
CCCNC(=O)c1sc(N)c(C(=O)OC)c1C	0	0	0	0	-	-
CCOc1ccccc1-n1c(=S)sc2c(=O)n(-c3ccccc3C)c(SCC(=O)Nc3ccc(CC)cc3)nc21	0	0	0	0	-	-
COc1cc(C(=O)N(Cc2nc(-c3ccc(C)cc3)no2)C(C)C)cc(OC)c1OC	0	0	0	8.3	0	0
c1cc(-n2cnc3c(Nc4ccc5c(c4)OCO5)nc(NCc4ccc5c(c4)OCO5)nc32)cs1	0	0	0	0	-	-
COc1cccc(-c2ccc(=O)n(CC(=O)Nc3ccc(Cl)c(C(F)(F)F)c3)n2)c1	0	0	0	18	0	0
CCCNc1ncnc2c1cnn2-c1ccccc1	0	0	0	0	-	-
COc1cc(CNC(=O)CCCC/C=C/C(C)C)ccc1O	0	0	0	7.6!	0	0
CCc1ccc(-c2csc(=Nc3cccc(C(F)(F)F)c3)n2Cc2ccc3c(c2)OCO3)cc1	0	0	0	0	-	-
COc1cc(C(=O)Nc2cccc(-c3nc4ccccc4s3)c2C)cc(OC)c1OC	0	0	0	0	-	-
CC1CC(=O)N(c2ccc(N3CCCCCC3)c([N+](=O)[O-])c2)C1=O (centres undefined)	0	0	0	0	-	-
COC(=O)C(NS(=O)(=O)c1ccc([N+](=O)[O-])cc1)c1ccccc1 (centres undefined)	0	0	0	9.3	0	0
CCOc1ccc(-c2[nH]nc3c2C(c2ccccc2F)C(C#N)=C(N)O3)c(OCC)c1 (centres undefined)	0	0	0	7.1	0	0
CCCCOC(=O)c1ccc(NC(NC(=O)c2ccco2)C(=O)c2ccc(Cl)cc2)cc1 (centres undefined)	0	0	0	0	-	-
COc1ccccc1NC(=O)C1CC(=O)OC12CCOC(C)(C)C2 (centres undefined)	0	0	0	6.5	0	0
COc1ccc(/C=C2\N=C(c3ccc(Cl)cc3Cl)OC2=O)cc1	0	0	0	0	-	-
COCCCNc1nc2nonc2nc1N1CCN(CCOc2ccccc2)CC1	0	0	0	7.2	0	0
COc1cc(OC)c(C(=O)OCC#N)cc1OC	0	0	0	5.7	0	0
Brc1ccc(Oc2ccc(Oc3ccc(Br)cc3)cc2)cc1	0	0	0	0	-	-
COc1ccc(Br)cc1CN1CCN(Cc2c[nH]c3ccccc23)CC1	0	0	0	0	-	-
CCSc1nnc(-c2ccco2)n1Cc1ccccc1	0	0	0	0	-	-
O=[N+]([O-])c1cc(Cl)n(O)c(=Nc2ccc(Cl)cc2)c1	0	0	0	0	-	-
Cc1cc(C)cc(N=C2NC(=O)/C(=C/c3ccc(OCc4ccc(Br)cc4)cc3)S2)c1	0	0	0	5.7	0	0
CC1Sc2cc(S(=O)(=O)CCC(=O)Nc3ccccc3F)ccc2NC1=O (centres undefined)	0	0	0	5.3	0	0
SMILES	MITF primary	TEAD-YAP block	FBW7 act	GPR151 ag	GPR151 confirm	GPR119 ag
COc1ccc(C[C@H](N)C(=O)N[C@@H]2[C@@H](CO)OC(n3cnc4c(N(C)C)ncnc43)[C@@H]2O)cc1 (some centres undefined)	0	100.1	0	6.8!	0	0
CCc1cc2c(SCC(=O)Nc3ccc(Br)cc3)ncnc2s1	0	0	0	0	-	-
Brc1cnc(NCCc2ccccc2)nc1	0	0	0	0	-	-
Nc1c[n+]2c(n1-c1ccc(Br)cc1)CCCCC2	0	0	0	0	-	-
FC(F)(F)c1ccc(Cn2cnc3c(NC4CC4)nc(-c4cccs4)nc32)cc1	0	0	0	0	-	-
Cc1ccc(-c2cc(C(F)(F)F)n3ncc(C(=O)OC(C)C)c3n2)cc1	0	0	0	5.4	0	0
Cc1nn(C)c(C)c1-c1nc(NCCCN2CCCC2=O)c2ncn(C3CCCCC3)c2n1	0	0	0	5.8	0	0
O=C(Nc1cccc(OC(=O)c2cc(S(=O)(=O)N3CCCCC3)ccc2Cl)c1)c1ccco1	0	0	0	0	-	-
